# Most compounds without a hit are left out; they make up all but 2.3% or so of the library.
# C diff HTS: C. difficile growth inhibitors, primary screen, HTS; 86,000 tested, 0.25% active; growth activity, negative = inhibition, % at 16 µg/mL (by protocol); Clostridium difficile clinical isolate growth, OD600, 24 h; active compounds read low; AID 1259249, 2017;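 active = mean growth activity at or below -80% and every replicate also at or below -80%; inconclusive = mean at or below -80% but some replicate above -80%; inactive = mean growth activity above -80%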;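 note: 0% = DMSO wells and -100% = levofloxacin 16 µg/mL wells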
# Pf Dd2 inh: P. falciparum Dd2 growth inhibitors, primary screen, SYBR Green fluorescence, single dose replicates. 72 h; active compounds read low. activity change, % at 10 µM. 94,000 tested, 2.3% active; in the data active = activity change below about -80%; inconclusive = no clear call, values can overlap the other calls
# Numbers without * were called inactive; ? = inconclusive; / = not tested or not shown; ! = not confirmed by another sample.
SMILES,C diff HTS,Pf Dd2 inh
C[C@H]1CCCCO[C@@H](CN(C)C(=O)C2CCCCC2)[C@@H](C)CN([C@@H](C)CO)C(=O)c2cc(NC(=O)Nc3ccc(F)cc3)ccc2O1,-4,-85*
C[C@@H]1CN([C@@H](C)CO)C(=O)c2cccc(NC(=O)Nc3ccc4c(c3)OCO4)c2O[C@@H]1CN(C)Cc1ccc(C(=O)O)cc1,-4,10
COc1cccc(NC(=O)N(C)C[C@@H]2Oc3cc(C#CC4(O)CCCC4)ccc3S(=O)(=O)N([C@H](C)CO)C[C@@H]2C)c1,6,-15
Cc1ccc(-c2ccc([C@@H]3[C@H](CO)N4CCCCN(C(=O)Nc5ccccc5)C[C@@H]34)cc2)cc1,-92*,-9
C[C@@H]1CCCCO[C@@H](CN(C)C(=O)Nc2ccc3c(c2)OCO3)[C@H](C)CN([C@@H](C)CO)C(=O)c2cc(NC(=O)Nc3ccc(F)cc3)ccc2O1,2,4
CCCNC(=O)Nc1ccc2c(c1)C(=O)N(C)C[C@H](OC)[C@@H](C)CN(C(=O)C1CCOCC1)[C@H](C)CO2,/,-79
C[C@H]1CN([C@@H](C)CO)C(=O)c2cccc(NC(=O)Nc3ccc4c(c3)OCO4)c2O[C@@H]1CN(C)Cc1ccc(C(=O)Nc2ccccc2N)cc1,5,-85*
CCCN1CCC2(CC1)CN(Cc1ccccc1OC)[C@H](CO)c1c2c2ccc(OC)cc2n1C,9,-92*
C[C@@H]1CN([C@H](C)CO)C(=O)c2cc(NC(=O)Nc3cccc4ccccc34)ccc2O[C@@H](C)CCCCO[C@@H]1CN(C)C(=O)C1CCCCC1,0,-91*
C[C@H]1CN([C@@H](C)CO)C(=O)c2cccc(NC(=O)c3ccc(-c4nccs4)cc3)c2O[C@H]1CN(C)C(=O)Nc1cccc2ccccc12,-3,12
CCC(=O)N1CC2(CN(C(=O)Nc3ccc(F)cc3)C2)c2c([nH]c3cc(OC)ccc23)[C@@H]1CO,-2,-84*
COc1ccc(CN(C)C[C@H]2OCCCC[C@@H](C)Oc3ccc(NC(=O)Cc4ccccc4)cc3C(=O)N([C@@H](C)CO)C[C@H]2C)cc1,-3,-68
Cc1noc(C)c1NC(=O)Nc1ccc2c(c1)CC(=O)N([C@H](C)CO)C[C@@H](C)[C@H](CN(C)C(=O)NC(C)C)O2,-3,30
O=S(=O)(c1ccccc1F)N1CCCCN2[C@H](CO)[C@H](c3ccc(-c4ccccc4)cc3)[C@H]2C1,25,-60
N#C[C@@H]1[C@@H](c2ccc(C#CC3CCCC3)cc2)[C@H](CO)N1S(=O)(=O)c1ccccc1,-19,-29
CN1C(=O)c2cc(NC(=O)c3cccc(C(F)(F)F)c3)ccc2OC[C@@H]2O[C@H](CC(=O)O)CC[C@H]21,-8,/
O=C(N[C@H]1CC[C@@H](CC(=O)N2CCN(c3ccccc3)CC2)O[C@H]1CO)c1ccccc1,/,-27
CO[C@@H]1CN(C)C(=O)c2ccc(NC(=O)Nc3ccccc3F)cc2OC[C@@H](C)N(Cc2ccccc2F)C[C@H]1C,/,-90*
Cc1ccc(-c2ccc([C@@H]3[C@H]4CN(C(=O)Nc5cccc(F)c5)CCCCN4[C@H]3CO)cc2)cc1,50,10
C[C@H]1CN([C@@H](C)CO)S(=O)(=O)c2ccc(C#Cc3ccccc3)cc2O[C@@H]1CN(C)S(=O)(=O)c1cn(C)cn1,-9,-87*
C[C@@H]1CCCCO[C@H](CN(C)S(=O)(=O)c2cn(C)cn2)[C@@H](C)CN([C@@H](C)CO)C(=O)c2cc(NC(=O)Nc3cccc4ccccc34)ccc2O1,9,-39
C[C@H](CO)N1C[C@H](C)[C@@H](CN(C)Cc2ccc(Cl)c(Cl)c2)Oc2c(NC(=O)Nc3ccc4c(c3)OCO4)cccc2C1=O,/,-38
COc1ccc(S(=O)(=O)Nc2ccc3c(c2)C(=O)N([C@H](C)CO)C[C@H](C)[C@H](CN(C)S(=O)(=O)c2ccc(Cl)cc2)OCCCC[C@@H](C)O3)cc1,14,-38
C[C@@H]1CCCCO[C@@H](CN(C)CC2CCCCC2)[C@H](C)CN([C@@H](C)CO)C(=O)c2cc(NC(=O)CCCCCC(=O)Nc3ccccc3N)ccc2O1,-2,-81*
Cc1ccc(S(=O)(=O)Nc2ccc3c(c2)C(=O)N([C@@H](C)CO)C[C@@H](C)[C@H](CN(C)C(=O)Nc2c(C)noc2C)OCCCC[C@@H](C)O3)cc1,2,32
SMILES,C diff HTS,Pf Dd2 inh
C[C@H]1CCCCO[C@H](CN(C)S(=O)(=O)c2ccc(F)cc2)[C@@H](C)CN([C@@H](C)CO)C(=O)c2cc(NC(=O)c3ccccc3)ccc2O1,-8,-75
COc1cccc(S(=O)(=O)N2C[C@@H]3N[C@H](C2)C3c2ccc(-c3ccccc3OC)cc2)c1 (stereo partly specified),11,-34
C[C@@H]1CN([C@@H](C)CO)C(=O)c2cc(C#Cc3ccccc3F)cnc2O[C@@H]1CN(C)C(=O)Cc1ccccc1,10,-53
C[C@H](CO)N1C[C@H](C)[C@H](CN(C)Cc2ccc3c(c2)OCCN3C)OCc2cnnn2CCCC1=O,-3,-3
Cc1ccc(S(=O)(=O)N(C)C[C@@H]2OCCCC[C@H](C)Oc3ccc(NC(=O)Nc4ccc5c(c4)OCO5)cc3C(=O)N([C@H](C)CO)C[C@@H]2C)cc1,/,-56
CCCNC(=O)N1CC2(CCN(C(=O)CN(C)C)CC2)c2c(n(C)c3cc(OC)ccc23)[C@H]1CO,-4,-88*
C[C@H](CO)N1C[C@H](C)[C@@H](CN(C)C(=O)CC2CC2)Oc2cc(-c3cncnc3)ccc2S1(=O)=O,-6,23
COc1ccc(S(=O)(=O)N(C)C[C@@H]2OCCCC[C@H](C)Oc3ccc(NC(=O)Nc4ccc(C(F)(F)F)cc4)cc3C(=O)N([C@@H](C)CO)C[C@H]2C)cc1,6,-86*
C[C@H](O)C#Cc1ccc([C@@H]2[C@@H](CO)N3CCCCN(C(=O)c4cccc(F)c4)C[C@@H]23)cc1,9,-2
CCC(=O)N(C)C[C@H]1Oc2ncc(C#Cc3ccc(OC)cc3)cc2C(=O)N([C@H](C)CO)C[C@@H]1C,-1,-7
C[C@@H]1CN([C@@H](C)CO)C(=O)c2cccc(NC(=O)Nc3ccc4c(c3)OCO4)c2O[C@@H]1CN(C)Cc1ccc(C(=O)Nc2ccccc2N)cc1,/,-93*
CCCC#Cc1cnc2c(c1)C(=O)N([C@@H](C)CO)C[C@H](C)[C@H](CN(C)C(=O)Nc1cccc(F)c1)O2,1,-88*
CCNC(=O)C[C@H]1CC[C@H]2[C@@H](COC[C@@H](O)CN2C(=O)CC)O1,/,3
C[C@H](CO)N1C[C@H](C)[C@@H](CN(C)Cc2ccc(-c3ccccc3)cc2)Oc2c(NC(=O)c3ccc(-c4nccs4)cc3)cccc2C1=O,3,-86*
CCCC#Cc1ccc2c(c1)O[C@@H](CN(C)C(=O)C1CCC1)[C@H](C)CN([C@H](C)CO)S2(=O)=O,-8,-41
C[C@@H]1CN([C@H](C)CO)C(=O)c2cc(NS(C)(=O)=O)ccc2O[C@@H](C)CCCCO[C@@H]1CN(C)Cc1ccc(Cl)c(Cl)c1,-1,-88*

# Source: PubChem BioAssay (Broad Institute)
